# Where a name gives a salt, the structure may show the parent alone.
# Test system: HeLa MZ
# Test: filipin (cholesterol) integrated intensity within LBPA endosomes, Z-score; higher = more cholesterol in LBPA endosomes
# Conditions: compound concentration in added solution (µM; 5 µl added to 20 µl cells): 10; 18 h
# In short: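 After 18 h on 5 µl of 10 µM compound solution in duplicate 384-well imaging plates, HeLa MZ or A431 cells, seeded at 3,500 per well in 20 µl, were fixed with 4% PFA. They were then labelled with 6C4 anti-LBPA antibody, filipin, propidium iodide and CellTracker green, and four 20× fields were recorded per well. Integrated LBPA or filipin intensity per cell, whole-cell or within LBPA endosomes, came from MetaXpress segmentation and was normalised to Z-scores in AcuityXpress.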
row,Structure (SMILES),filipin (z-score)
1,C[C@@H]1NC(=O)NC1=O [Methylhydantoin-5-(L)],-0.338
2,C[C@@](Cc1ccc(O)c(O)c1)(NN)C(=O)O [Carbidopa],-0.634
3,CCN(CC)C(=S)SSC(=S)N(CC)CC [Disulfiram],-0.407
4,C[C@]12C[C@H](O)[C@H]3[C@@H](CCC4=CC(=O)CC[C@@]43C)[C@@H]1CC[C@@H]2C(=O)CO [Corticosterone],-0.407
5,Cc1scc2c1N(C(=O)CN1CCN(C)CC1)c1ccccc1NC2=O [Telenzepine dihydrochloride],-0.401
6,Cc1nnc(SCC2=C(C(=O)O)N3C(=O)[C@@H](NC(=O)Cn4cnnn4)[C@H]3SC2)s1 [Cefazolin sodium salt],-0.417
7,COc1nc(C)nc(Cl)c1NC1=NCCN1 [Moxonidine],-0.384
8,Nc1ccc(S(=O)(=O)c2ccc(N)cc2)cc1 [Dapsone],-0.603
9,CCCCOc1ccc(OCCCN2CCOCC2)cc1 [Pramoxine hydrochloride],0.197
10,CC(C)n1c(/C=C/C(O)CC(O)CC(=O)O)c(-c2ccc(F)cc2)c2ccccc21 (centres undefined) [Fluvastatin sodium salt],-0.372
11,COc1cc(NS(=O)(=O)c2ccc(N)cc2)ncn1 [Sulfamonomethoxine],-0.344
12,CN1C(C(=O)Nc2ccccn2)=C(O)c2sccc2S1(=O)=O [Tenoxicam],-0.391
13,CCOC1O[C@H]([C@@H](COCc2ccccc2)OCc2ccccc2)[C@H](OCc2ccccc2)[C@H]1O (some centres undefined) [Tribenoside],0.525
14,CN[C@H]1CC[C@@H](c2ccc(Cl)c(Cl)c2)c2ccccc21 [Sertraline],3.15
15,COc1ccc(C(=O)c2ccccc2O)c(O)c1 [Dioxybenzone],-0.234
16,CN(C)[C@@H]1C(O)=C(C(N)=O)C(=O)[C@@]2(O)C(O)=C3C(=O)c4c(O)cccc4[C@@](C)(O)[C@H]3[C@H](O)[C@@H]12 [Oxytetracycline dihydrate],-0.753
17,CCCCOc1ccc(C(=O)CCN2CCCCC2)cc1 [Dyclonine hydrochloride],-0.156
18,C1CCC(C(CC2CCCCN2)C2CCCCC2)CC1 (centres undefined) [Perhexiline maleate],2.62
19,CCC(Cc1c(I)cc(I)c(N)c1I)C(=O)O (centres undefined) [Iopanoic acid],-0.466
20,CN(C)CCOC(=O)C(c1ccccc1)C1(O)CCCC1 (centres undefined) [Cyclopentolate hydrochloride],-0.209
21,COc1ccccc1OCC(O)COC(N)=O (centres undefined) [Methocarbamol],-0.501
22,O=C(O)c1cc(-c2ccc(F)cc2F)ccc1O [Diflunisal],-0.569
23,CC(C)(C)CC(C)(C)c1ccc(OCCOCC[N+](C)(C)Cc2ccccc2)cc1 [Benzethonium chloride],0.517
24,CN(N=O)C(=O)N[C@@H](C=O)[C@@H](O)[C@H](O)[C@H](O)CO [Streptozotocin],-0.51
25,Fc1ccc([C@@H]2CCNC[C@H]2COc2ccc3c(c2)OCO3)cc1 [Paroxetine Hydrochloride],2.03
26,C=C(NC(=O)C(=C)NC(=O)c1csc(C2=N[C@@H]3c4csc(n4)[C@H]4NC(=O)c5csc(n5)[C@H]([C@](C)(O)[C@@H](C)O)NC(=O)[C@H]5CSC(=N5)/C(=C/C)NC(=O)[C@H]([C@@H](C)O)NC(=O)c5csc(n5)[C@]3(CC2)NC(=O)[C@H](C)NC(=O)C(=C)NC(=O)[C@H](C)NC(=O)[C@H]([C@@H](C)CC)N[C@@H]2C=Cc3c([C@H](C)O)cc(nc3[C@H]2O)C(=O)O[C@@H]4C)n1)C(N)=O [Thiostrepton],-0.596
27,CC(NCCC(c1ccccc1)c1ccccc1)c1ccccc1 (centres undefined) [Fendiline hydrochloride],2.94
28,Cc1cc(-c2ccccc2)nnc1NCCN1CCOCC1 [Minaprine dihydrochloride],-0.625
29,O=C1NCCN1CCN1CCC(c2cn(-c3ccc(F)cc3)c3ccc(Cl)cc23)CC1 [Sertindole],2.2

# — the supplement of paper PMC6607015
